Test results as given in PubChem BioAssay AID687043 (Milwaukee Institute for Drug Discovery, 2013).
Hit rate of the full screen: of about 16,000 compounds, about 250 (1.6%) were called active. Many of the other results were omitted from the sample, so actives are more common in it than they were. Unmarked numbers belong to inactive results.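 How the source made its calls: active means inhibition above the average over every tested compound plus 3 SD (cut at about 40% in these data); inactive means the rest.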

test system: Hepatitis C virus NS3 helicase; assay: compounds blocking NS3h DNA binding – biochemical, fluorescence polarization, ChemBridge library, primary screen (AID 687043); details: NS3h Cy5-dT15 DNA binding, at 100 µM, hits give high values

With `CCOc1cc(C=C2C(=O)NC(=O)NC2=O)cc(Br)c1OCCOc1ccccc1C` the inhibition was 51.3% (active).

First: Nc1ccc(Cc2ccc(N)c(Cl)c2)cc1Cl
Second: COc1cccc(CN2CCN(Cc3ccccc3OC)CC2)c1
The inhibition of the first is higher: 7.3% for the first, -10.1% for the second.

Compared with `Cc1ccccc1CN1CCN(C(=O)COc2ccc(Cl)cc2)CC1`, `COc1cc(C)cc2oc(=O)c3c(c12)CCC3` is lower in inhibition: 8.5% for the first, -2.5% for the second.
